FadD28 FP inh: inhibitors of FadD28 bisubstrate probe binding, primary screen, biochemical, fluorescence polarization, single point. Mycobacterium tuberculosis FadD28 fatty-acid-AMP ligase. inhibition, % at 12.5 µM. actives 0.22% (n = 360,000); in the data active means inhibition above about 8.5%, passing the limit was not always enough; inconclusive means no clear call, values can overlap the other calls
Yp Topo-I inh: Yersinia pestis topoisomerase I inhibitors, primary screen, biochemical, cleavage product accumulation, plate reader, single point. DNA topoisomerase I (Yersinia pestis CO92). Y. pestis Topo-I cleavage product accumulation. activity, % at 10 µM. actives 0.064% (n = 360,000). AID 504884, 2011; in the data active means activity above about 50%, passing the limit was not always enough; inconclusive means no clear call, values can overlap the other calls
Rv3671c protease: Rv3671c serine protease inhibitors, primary screen, biochemical, fluorescence polarization, M. tuberculosis H37Rv | AID 2606, 2010 | inhibition, % at 5.96 µM | actives 0.048% (n = 320,000) | P9WHR9; in the data active means inhibition above about 38%;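 further: extracellular domain of Rv3671c used as enzyme; 0% = enzyme with DMSO and 100% = no enzyme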
Mtb UGM inh: M. tuberculosis UGM enzyme inhibitors, primary screen, biochemical, fluorescence polarization, single point; actives 0.06% (n = 320,000); UDP-galactopyranose mutase (Mycobacterium tuberculosis (strain ATCC 25618 / H37Rv)), …; AID 504406, 2011; purified UGM, fluorescence polarization probe displacement; inhibition, % at 10 µM; in the data active means inhibition above about 10%, passing the limit was not always enough; inconclusive means no clear call, values can overlap the other calls
Target sequence (P9WIQ1 whole entry, looked up): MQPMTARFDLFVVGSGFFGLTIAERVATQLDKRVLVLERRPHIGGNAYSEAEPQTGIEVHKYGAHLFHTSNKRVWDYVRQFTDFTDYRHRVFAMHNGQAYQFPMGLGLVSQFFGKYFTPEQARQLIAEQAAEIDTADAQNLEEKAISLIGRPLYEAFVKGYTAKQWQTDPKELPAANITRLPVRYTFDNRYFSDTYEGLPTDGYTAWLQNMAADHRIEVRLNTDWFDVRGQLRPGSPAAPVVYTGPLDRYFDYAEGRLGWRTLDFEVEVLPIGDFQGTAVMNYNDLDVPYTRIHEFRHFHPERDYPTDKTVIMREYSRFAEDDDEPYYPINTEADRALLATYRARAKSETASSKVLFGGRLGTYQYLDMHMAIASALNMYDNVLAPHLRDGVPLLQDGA
RecA splice inh: Mtb RecA intein splicing inhibitors, primary screen, biochemical, fluorescence, HTS | Protein RecA (Mycobacterium tuberculosis (strain ATCC 25618 / H37Rv)), P9WHJ3 | cell-free RecA intein splicing | inhibition, % (test concentration not listed) | actives 0.75% (n = 290,000) | AID 2221, 2009; in the data active means inhibition above about 30%; inconclusive means no clear call, values can overlap the other calls;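 further: 0% = vehicle wells and 100% = reference inhibitor control wells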
BioA inh: M. tuberculosis BioA enzyme inhibitors, primary screen, biochemical, plate reader, single point, HTS. actives 0.096% (n = 360,000). purified M. tuberculosis BioA enzyme. 7,8-diaminopelargonic acid synthase BioA (Mycobacterium tuberculosis). inhibition, % at 9.99 µM; in the data active means inhibition above about 40%; inconclusive means no clear call, values can overlap the other calls
GFP chromophore: counter-screen: blocks GFP chromophore formation, dose response, counter-screen, biochemical, fluorescence, homogeneous. shares compounds with RecA splice inh. cell-free GFP chromophore formation. actives 83% (n = 2,100). EC50, µM. AID 434968, 2010; call rule not given here
The depositor's hits bear a star; ? = inconclusive; . = no result given. An excerpt weighted towards active compounds, which were near 0.82% of everything screened.

SMILES	FadD28 FP inh	Yp Topo-I inh	Rv3671c protease	Mtb UGM inh	RecA splice inh	BioA inh	GFP chromophore
CN(C)/C=N/NC(=O)c1ccccc1	-2	-12	-2	-1	-1	-2	.
COc1cc(C2C(C#N)=C(N)Oc3n[nH]c(-c4ccncc4)c32)cc(OC)c1OC (centres undefined)	0	-1	-8	3	-4	-1	.
CCN(CC)c1ccc(/C=C2/C(=O)ON=C2C)cc1	-2	-3	-4	-1	.	.	.
CO[C@H]1CN(C)C(=O)c2cc(NC(=O)Nc3cccc(F)c3)ccc2OC[C@H](C)N(C(=O)C2CC2)C[C@H]1C	.	.	.	.	.	2	.
Cc1nnc(N/N=C/c2ccccc2O)n1N	-1	1	-96	1	75*	.	12*
CC1(C)CC(=O)C2=C(C1)OC(N)=C(C#N)C21CCC2(CC1)OCCO2	-4	0	12	-3	-5	0	.
CO[C@@H]1CN(C)C(=O)c2cc(NC(=O)Nc3cc(F)ccc3F)ccc2OC[C@@H](C)N(C(=O)c2cnccn2)C[C@@H]1C	.	.	.	.	.	0	.
Cc1c(N=C2C=CC(=O)c3ccccc32)c(=O)n(-c2ccccc2)n1C	-3	-14	.	.	72*	.	1.8*
C[C@@H]1CN([C@@H](C)CO)C(=O)c2cc(C#Cc3ccncc3)cnc2O[C@H]1CN(C)C(=O)CN(C)C	.	.	.	.	.	-2	.
O=[N+]([O-])c1ccc(Sc2nc3ccccc3o2)c([N+](=O)[O-])c1	-2	-8	15	-1	66*	0	2*
Cc1noc(C)c1NC(=O)N(C)C[C@@H]1Oc2ccc(NC(=O)Cn3cnnn3)cc2CC(=O)N([C@H](C)CO)C[C@@H]1C	.	.	.	.	.	1	.
CCCC(=O)N(C1CC(C)C(C#N)(C#N)C1(C#N)C#N)N(C)C (centres undefined)	-2	-3	8	0	93*	.	4.9*
O=c1[nH]c(-c2ccccn2)cc2ccccc12	-4	3	-12	1	5	.	.
CCCCn1c(NS(=O)(=O)c2ccc(C)cc2)c(S(=O)(=O)c2ccccc2)c2nc3ccccc3nc21	3	-5	-143	1	83*	1	>38
COc1ccc(C(=O)/C(=C/c2cccs2)c2nc3ccccc3o2)cc1	-3	23	-7	3	46*	-1	>38
C[C@@H]1CCCCO[C@H](CN(C)C(=O)C2CCCCC2)[C@@H](C)CN([C@H](C)CO)C(=O)c2cc(NC(=O)Cc3ccccc3)ccc2O1	.	.	.	.	.	0	.
CSc1nnc(NC(=O)c2nc(S(=O)(=O)Cc3cccc(C)c3)ncc2Cl)s1	-3	9	2	0	81*	0	18*
O=C1C2C(c3ccccc3)CC=CC2[C@H](c2ccc(C(F)(F)F)cc2)N1Cc1ccccc1 (some centres undefined)	-3	7	-5	-2	17	1	.
COc1ccc(C(=O)n2nnc3ccccc32)cc1Br	-1	2	5	-1	35*	-3	>38
Cc1cccc(CS(=O)(=O)c2ncc(Cl)c(C(=O)Nc3nnc(C(C)C)s3)n2)c1	-3	7	-8	0	86*	-1	0.86*
CCCN(C)C[C@H]1Oc2ncc(-c3cccc(C(=O)N(C)C)c3)cc2C(=O)N([C@@H](C)CO)C[C@H]1C	.	.	.	.	.	-1	.
CS(=O)(=O)c1nc(-c2ccccc2)cc(C(F)(F)F)n1	-3	-2	-9	5	66*	3	13*
CN1C(=O)c2cc(NC(=O)C3CCOCC3)ccc2OC[C@@H]2O[C@H](CC(=O)O)CC[C@H]21	.	.	.	.	.	0	.
Cc1noc(C)c1NC(=O)Nc1cccc2c1O[C@@H](CN(C)Cc1ccc(C(=O)O)cc1)[C@H](C)CN([C@H](C)CO)C2=O	.	.	.	.	.	-2	.
O=C(CSc1ncccn1)Nc1ccc(S(=O)(=O)N2CCCCC2)cc1	0	5	-1	0	-2	2	.
SMILES	FadD28 FP inh	Yp Topo-I inh	Rv3671c protease	Mtb UGM inh	RecA splice inh	BioA inh	GFP chromophore
O=C(C[C@@H]1CC[C@H]2[C@@H](COC[C@@H](O)CN2C(=O)c2ccccc2F)O1)NCc1ccccc1	.	.	.	.	.	-1	.
Clc1ccc(-c2nnc(Sc3nc4ccccc4o3)c3ccccc23)cc1	-3	1	-10	2	57*	1	0.62*
COc1ccccc1-c1cn[nH]c(=S)n1	-2	0	0	3	35*	-1	>38
Cc1ccc(CS(=O)(=O)c2ncc(Cl)c(C(=O)Nc3nnc(C(C)C)s3)n2)cc1	-1	3	-2	1	86*	0	3.7*
CC(=O)N(C1=C(Cl)C(=O)c2ccccc2C1=O)C1CCCCC1	0	1	-68	0	92*	-1	1.3*
Cc1ccc(-c2nnc(Sc3nc4ccccc4o3)c3ccccc23)cc1	-1	12	-1	-1	77*	0	0.93*
CCCc1[nH][nH]c(=O)c1C(c1cccc(Cl)c1)C(C#N)C#N (centres undefined)	-8	-2	0	-5	52*	.	9.4*
O=C(NC1CCCC1)C(c1ccc(F)cc1)N(Cc1ccc(Cl)cc1)C(=O)CCl (centres undefined)	-2	9	-2	4	59*	1	7*
CN(C)C(C(=O)NC1CCCCC1)c1ccc(Cl)cc1 (centres undefined)	-4	0	2	1	-1	0	.
CO[C@@H]1CN(C)C(=O)c2ccc(NC(=O)C3CCC3)cc2OC[C@H](C)N(Cc2ccncc2)C[C@@H]1C	.	.	.	.	.	0	.
O=C(NC1CCCC1)C(c1ccc(Cl)cc1)N(Cc1ccc(F)cc1)C(=O)CCl (centres undefined)	-1	11	-3	-4	67*	.	2.7*
CCc1cccc(NC(=O)Cn2cccc2)c1	-2	-9	1	-1	-1	.	.
CCNC(=O)[C@@H]1[C@@H](CO)[C@@H]2Cn3c(ccc(-c4cccc(F)c4)c3=O)[C@H]1N2C(C)=O	.	.	.	.	.	-1	.
CCc1nnc(NC(=O)c2ccc(COc3ccc(C)cc3)o2)s1	-1	-3	6	1	-2	-4	.

Bioassay records deposited in PubChem by several laboratories.
